Calls of active or inactive are those of the source. The calls were made as follows: active = hit-call score of the fitted dose curve at least 0.9, where 1 is the maximum; inactive = score below 0.9.

Read-out in one test: Interleukin 6 (IL6), IL6 (gene 3569)
Nature of the test: LTEA_HepaRG_IL6: Life Technologies and Expression Analysis (LTEA) Assay for Interleukin 6 (IL6) using HepaRG (AID 2283509). Conditions: mRNA level, 48 h; actives raise or lower the signal. In outline: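 qRT-PCR read-out of IL6 transcript, normalized to three housekeeping genes, after 48 h chemical exposure of HepaRG cells; 8-point half-log series, top 100 uM, 0.5% DMSO vehicle. Bidirectional curve fitting against DMSO baseline.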
Consider `Oc1c(Cl)cc(Cl)cc1Cl`, for which the compound was classed as inactive.
A word on the AC50: it is the concentration giving half of the maximal activity seen. For the compound `O=C(O)C1(c2ccc3c(c2)OC[C@H](Cc2ccc(-c4ccccc4)cc2)[C@H]3O)CCCC1`, the AC50 is 78.4 µM (active).
For `CC(C)(C)c1ccccc1O`, the call was inactive.
Consider `CC(C)O.CC(C)O.OCCN(CCO)CCO.OCCN(CCO)CCO.[Ti]`, for which the compound was classed as inactive.
On the same count and under the same terms, with `CN(C)C(=S)S` the entry was “inactive”.
On the same count and under the same terms, the result for `CCCCCCCCCCCCc1cccc(S(=O)(=O)O)c1` reads “inactive”.
As for `Cc1cc(C)cc(C)c1`, the result was inactive.
For `N#Cc1cccnc1`, the compound was called inactive.
On to `COc1ccccc1N`, for which the result was inactive.
Regarding `Clc1cccc(Cl)c1Cl`, the compound was called inactive.
As to `Oc1cc(Cl)c(Cl)cc1Cl`, the outcome was inactive.
Turning to `O=C(N[C@H]1CN2CCC1CC2)c1ccc2c(c1)OCCO2`, the outcome was inactive.
Same read-out and setting: the result for `OCCN(CCO)CCO` reads “inactive”; that for `Clc1cccc(Cl)c1`, “inactive”.

Read-out in a further test: Interleukin 6 Receptor (IL6R), IL6R (gene 3570)
Description: LTEA_HepaRG_IL6R: Life Technologies and Expression Analysis (LTEA) Assay for Interleukin 6 Receptor (IL6R) using HepaRG (AID 2283510).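 As to AC50: differentiated human HepaRG liver cells in serum-free induction medium; TaqMan qRT-PCR signal normalized to ACTB GAPDH and POLR2A housekeeping genes.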 As to conditions: mRNA level, 48 h; actives raise or lower the signal. In outline: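 IL6R transcript level by qRT-PCR after 48 h chemical exposure (8-point, half-log, max 100 uM, 0.5% DMSO vehicle) of HepaRG cells in serum-free induction medium. Normalized to three housekeeping genes; curves fitted in both directions relative to DMSO.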
In the case of `Oc1c(Cl)cc(Cl)cc1Cl`, the outcome was inactive.
Same read-out and setting: with `O=C(O)C1(c2ccc3c(c2)OC[C@H](Cc2ccc(-c4ccccc4)cc2)[C@H]3O)CCCC1` the entry was “inactive”; with `CC(C)(C)c1ccccc1O`, “inactive”; with `CC(C)O.CC(C)O.OCCN(CCO)CCO.OCCN(CCO)CCO.[Ti]`, “inactive”.
As to `CN(C)C(=S)S`, the compound was called inactive.
Take `CCCCCCCCCCCCc1cccc(S(=O)(=O)O)c1`: the compound was classed as inactive.
Regarding `Cc1cc(C)cc(C)c1`, the call was inactive.
Take `N#Cc1cccnc1`: the compound was called inactive.
For the compound `COc1ccccc1N`, the compound was classed as inactive.
Regarding `Oc1cc(Cl)c(Cl)cc1Cl`, the result was inactive.
For the compound `O=C(N[C@H]1CN2CCC1CC2)c1ccc2c(c1)OCCO2`, the AC50 is 12.2 µM (active).
`OCCN(CCO)CCO`: the compound was called inactive.
In the case of `Clc1cccc(Cl)c1`, the outcome was inactive.

Read-out in a further test: Potassium channel subfamily K member 1 (KCNK1), KCNK1 (gene 3775)
Nature of the test: LTEA_HepaRG_KCNK1: Life Technologies and Expression Analysis (LTEA) Assay for Potassium channel subfamily K member 1 (KCNK1) using HepaRG (AID 2283511). Conditions: mRNA level, 48 h; actives raise or lower the signal. In outline:
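HepaRG, 48 h exposure, 8-pt half-log series top 100 uM, 0.5% DMSO vehicle, duplicates. Readout: KCNK1 transcript by qRT-PCR (Fluidigm array), housekeeping-normalized; bidirectional curve fit relative to DMSO baseline.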
On to `Oc1c(Cl)cc(Cl)cc1Cl`, for which the compound was classed as inactive.
As to `O=C(O)C1(c2ccc3c(c2)OC[C@H](Cc2ccc(-c4ccccc4)cc2)[C@H]3O)CCCC1`, the result was inactive.
On to `CC(C)(C)c1ccccc1O`, for which the compound was called inactive.
For `CC(C)O.CC(C)O.OCCN(CCO)CCO.OCCN(CCO)CCO.[Ti]`, the outcome was inactive.
Same read-out and setting: with `CN(C)C(=S)S` the entry was “inactive”.
On to `CCCCCCCCCCCCc1cccc(S(=O)(=O)O)c1`, for which the outcome was inactive.
On to `Cc1cc(C)cc(C)c1`, for which the compound was called inactive.
`N#Cc1cccnc1`: the call was inactive.
On to `COc1ccccc1N`, for which the call was inactive.
Regarding `Clc1cccc(Cl)c1Cl`, the compound was classed as inactive.
For `Oc1cc(Cl)c(Cl)cc1Cl`, the outcome was inactive.
On the same count and under the same terms, the result for `O=C(N[C@H]1CN2CCC1CC2)c1ccc2c(c1)OCCO2` reads “inactive”.
On the same count and under the same terms, with `OCCN(CCO)CCO` the entry was “inactive”.
For `Clc1cccc(Cl)c1`, the call was inactive.

These data come from PubChem BioAssay (EPA / NIEHS).
